HCMV antiviral: inhibitors of human cytomegalovirus | HFF cells, HCMV-luciferase reporter, 72 h; stronger effect = lower value | activity change, negative = inhibition, % at 57.5 µM | 410,000 compounds, 4.5% hits | AID 1259415; in the data active = activity change below about -60%; inconclusive = no clear call, values can overlap the other calls; inactive = above about -39%
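Human foreskin fibroblasts infected with luciferase-reporter HCMV at MOI 1 PFU/cell, compounds at two doses. Luciferase measured 72 h post infection; normalized to buffer-only basal and Salinomycin (10uM) controls.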
MARV entry inh: blocks Marburg virus binding to or entry into cells. Marburg virus pseudotyped entry inhibition, cell reporter. Potency, µM (doses to about 37.8 µM), inactives show at the highest dose activity change, negative = inhibition, hits mostly inhibitors. 300,000 compounds, 1.8% hits. AID 540276; calls by dose curve; tested in HEK293 cells; note: potency is the fitted concentration of half-maximal effect
FMDV antiviral: blocks foot and mouth disease virus. AID 1159524. FMDV antiviral cell-based qHTS. Potency, µM (highest dose often 57.9 µM), for the others: at the highest dose activity change, negative = inhibition, usual class: inhibitors. 410,000 compounds, 1.2% hits; calls by dose curve; tested in HEK293T cells; note: read-out not given here; potency is the fitted concentration of half-maximal effect; nearly all actives have a fitted effect of over 45% in size
Lassa entry inh: blocks Lassa virus binding to or entry into cells. Lassa virus pseudotype entry inhibition, cell reporter. 300,000 compounds, 1.2% hits. Potency, µM (top dose mostly 37.9 µM), inactives show at the top dose activity change, negative = inhibition, usual class: inhibitors; calls by dose curve; tested in HEK293 cells; note: potency is the fitted concentration of half-maximal effect; nearly all actives have a fitted effect of over 50% in size
The depositor's hits bear a star; ? = inconclusive; · = no result shown; + = active, no number; [ ] = another dose, or the depositor's remark. Sampled rows, rich in hits. Any-hit rate of the full collection: about 6.2%. % is set by controls: 0 for no effect and ±100 for the full control effect.

SMILES	HCMV antiviral	MARV entry inh	FMDV antiviral	Lassa entry inh
Cc1cccc(C)c1N=CN1c2ccccc2-n2cccc2C1CCc1ccccc1 (centres undefined)	4	·	·	·
CCOCCn1c(=NC(=O)c2cc(Cl)sc2Cl)sc2cc(S(N)(=O)=O)ccc21	·	-5%	·	2%
O=C1c2ccccc2[C@@H]2C[C@@H](O)[C@H](Nc3ccccc3)CCN12	12	·	-14%	·
Cc1c(C#N)c(NC(=O)CCl)n(Cc2ccc(F)cc2)c1C	-68*	·	13µM*	·
CCN(CC)CCCNc1nnc(C)c(=O)[nH]1	-12	2%	-7%	0%
CCOC(=O)c1cnc2ccccc2c1Nc1ccc2c(c1)OCCO2	-70*	-29%	?	-25%
O=C(c1ccc2c(c1)N(Cc1ccc(Cl)cc1)C(=O)c1ccccc1S2(=O)=O)N1CCN(Cc2ccccc2)CC1	8	?	1%	?
CC(=O)C1CCC2C3CC=C4CC(SC(=N)N)CCC4(C)C3CCC12C (centres undefined)	9	11µM*	0%	?
COC(=O)c1[nH]c2cc(C)ccc2c1NC(=O)CN1CCc2cc(OC)c(OC)cc2C1	·	?	22µM*	?
Cc1cc(OCC(=O)NCC2CCC(C(=O)O)CC2)c2c(C)cc(=O)oc2c1 (centres undefined)	-27	·	-17%	·
COc1ccc(CN2C(=O)C(n3ccc4ccccc43)c3cccc(F)c32)cc1 (centres undefined)	-72*	·	·	·
COc1ccc(-c2nc3ccc([N+](=O)[O-])cc3[nH]2)cc1	44	?	-70%	8.9µM*
COc1ccc(/C=N/NC(=S)Nc2cccc(C(=O)O)c2)cc1OC	-34	?	16µM*	?
O=C(Nc1ccc(Oc2ccc3nc(NC(=O)c4ccco4)[nH]c3c2)cc1)Nc1cc(C(F)(F)F)ccc1F	·	·	·	7.9µM*
CCOC(=O)C1CCN(C(=O)COC(=O)C23CC4CC(CC(C4)C2)C3)CC1	48	·	-16%	·
O=C1C(n2ccc3ccccc32)c2cccc(F)c2N1Cc1ccc(Cl)nc1 (centres undefined)	-13	·	·	·
O=C(COc1ccc(S(=O)(=O)N2CCOCC2)cc1)N1CCN(Cc2ccc3c(c2)OCO3)CC1	-61*	-25%	?	-7%
CC(=O)Nc1c(C)nn(-c2ccccc2)c1N1CCC(C(=O)Nc2ccc(Cl)cc2C)CC1	58	·	4%	8%[46.1 µM]
Cc1ccc(-c2csc3ncnc(NCCN4CCOCC4)c23)cc1	-70*	11µM*	-7%	?
OCc1nc2ccccc2n1CC(O)Cn1ccc2ccccc21 (centres undefined)	?	-12%	28µM*	-22%
CCCCNc1c(-c2ccc(OC)c(SC3CCCCC3)c2)nc2cnccn12	·	·	0%	·
CCOc1cc(/C=C/C(=O)c2ccc(C)cc2)ccc1OCC(=O)N(C)C	-97*	?	?	?
CCN(CC)C(=O)CSc1nc2c(sc(=S)n2-c2ccccc2)c(=O)n1-c1ccccc1OC	?	?	-8%	?
C(=Cc1cnc2ccccc2n1)c1ccc2c(c1)OCO2	-81*	·	1.8µM*	·
Cc1cccc(CNc2ncnc3ccc(-c4ccc5c(c4)OCCO5)cc23)c1	-89*	·	?	·
SMILES	HCMV antiviral	MARV entry inh	FMDV antiviral	Lassa entry inh
CC(=O)N(Cc1cccnc1)c1nc2c(F)cc(F)cc2s1	0	·	-6%	-16%[46.1 µM]
Nc1ncnc2c1c(-c1ccc(Oc3ccccc3)cc1)cn2C1CCCC1	-64*	?	?	?
Cc1ccc(C(C)C)cc1S(=O)(=O)NC1CC(C)(C)NC(C)(C)C1	-14	13µM*	37%	?
Cc1cc(C)cc(OCC(=O)Nc2ccc(-c3nc4ccccc4o3)cc2)c1	-23	·	-9%	26%[46.1 µM]
COc1ccc(NC(=O)CSc2ccc3ccccc3c2)cc1S(=O)(=O)N1CCCCC1	-82*	?	?	?
S=C(NCc1ccncc1)Nc1ccc(Cl)c(Cl)c1	?	?	25%	-18%
Cc1nc(SC2CC(=O)N(c3ccc([N+](=O)[O-])cc3)C2=O)nc2c1CCCC2 (centres undefined)	-22	14%	0%	-7%
CN1C(=CC=C2C=C(I)C(=O)C(I)=C2)C(C)(C)c2ccccc21	-77*	-3%[46.1 µM]	22µM*	12%
COc1cccc(N(CC(=O)NCC2CCCO2)C(=O)CNS(=O)(=O)c2ccccc2)c1 (centres undefined)	-1	7%[46.1 µM]	5%	18%[46.1 µM]
COc1ccc([C@@H]2CC=C(C(=O)O)CN2S(=O)(=O)c2ccc(C)cc2)cc1OC	-64*	·	-1%	·
O=c1c2ccccc2n(Cc2ccc(F)cc2)c(=O)n1C1CCCC1	21	?	?	?
N#CC(C#N)=C/C(C#N)=C(/N)N1CCN(c2ccc(Cl)cc2)CC1	-16	-19%	18µM*	9%
COCc1cc(=O)n2[nH]cc(-c3ccccc3)c2n1	45	-1%	15%	15%
CCN1CCN(C(=O)c2ccc3c(c2)N(Cc2cccc(Cl)c2)C(=O)c2ccccc2S3(=O)=O)CC1	-65*	·	-1%	?
CC(C)(C)[C@H](N)C(=O)N[C@H]1CCC2C3CC=C4C[C@@H](O)CC[C@]4(C)C3CC[C@@]21C (some centres undefined)	-99*	?	-12%	?
CCCCS(=O)(=O)c1oc(-c2ccc(F)cc2)nc1S(=O)(=O)c1ccc(C)cc1	-100*	10µM*	28µM*	?
CCOc1ccc(Nc2ncnc3ccc([N+](=O)[O-])cc23)cc1	-69*	-13%[46.1 µM]	?	2%
O=C(CN1CCCN(Cc2ccc(F)cc2)S1(=O)=O)NC1CCCC1	-15	·	?	·
Cn1nnc(NC(=S)NC(=O)c2cc(Cl)ccc2Cl)n1	+	·	14%	·
Cc1oc2cc3oc(=O)c(CCC(=O)N4CCCCC4)c(C)c3cc2c1C	30	?	24%	?
CCN(Cc1ccc(Cl)s1)C(=O)c1cccc(OCc2c(C)noc2C)c1	-28	-26%	?	?
CN1C/C(=C/c2ccncc2)C(=O)/C(=C/c2ccncc2)C1	-7	0%[46.1 µM]	-7%	?
CCCc1c(C(=O)N/N=C/c2ccc(-c3ccccc3)cc2)nnn1-c1nonc1N	?	·	-14%	·
O=C(Nc1ccn(Cc2cccc3ccccc23)n1)c1cccnc1	-75*	?	?	?
COc1ccc(C=NNC(=S)Nc2ccc(F)cc2)cc1OC	-61*	?	-6%	?
SMILES	HCMV antiviral	MARV entry inh	FMDV antiviral	Lassa entry inh
CSc1ccccc1NC(=O)COc1ccc(Cl)cc1	-18	24%	-4%	?
O=C(CCCn1c(=S)[nH]c2cc3c(cc2c1=O)OCO3)N1CCN(c2ccc(Cl)cc2)CC1	-86*	?	?	?
COc1ccc(-c2nn3ncccc3c2-c2ccnc(Nc3ccc4c(c3)OCCO4)n2)cc1	·	·	·	16µM*
O=C(c1cccc(S(=O)(=O)N2CCCCC2)c1)N1CCc2ccccc21	-72*	?	4%	6%
CCc1c(C)sc(NC(=O)c2cc(-c3ccc(OC)c(OC)c3)on2)c1C#N	10	-13%[46.1 µM]	0%	16%[46.1 µM]
CC(=O)Oc1ccc(C(=O)N2c3ccccc3NC(=O)C2C)cc1 (centres undefined)	-38	·	-13%	·
CSc1ccc(/C=C(/NC(=O)c2ccco2)C(=O)NCc2ccco2)cc1	18	?	16%	-14%
O=C(NCC1CCCO1)C1CCN(C2CCN(C(=O)Cc3ccsc3)CC2)CC1 (centres undefined)	-32	9%[46.1 µM]	-25%	0%[46.1 µM]
O=C(c1ccc(Oc2ccc([N+](=O)[O-])cc2Cl)cc1)N1CCCC1	?	-14%[46.1 µM]	-14%	-17%
O=C(COc1ccccc1Cl)Nc1ccc(N2CCN(C(=O)c3ccccc3)CC2)cc1	-34	·	22µM*	·
